# Screens: PubChem, The Scripps Research Institute Molecular Screening Center
# Compounds with a hit are over-represented: about 2.8% of the library has one in this group of screens.
# pPAFAH FP inh: pPAFAH (human) enzyme inhibition; Q13093; recombinant pPAFAH, FP-rhodamine probe fluorescence polarization; inhibition, % at 3.39 µM; actives 1.5% (n = 330,000); AID 463082;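 active means inhibition above the mean inhibition across the screen plus 3 SD, cut at about 25% in these data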;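 further: inhibitors block binding of the rhodamine activity-based probe so polarization drops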
# PAFAH2 FP inh: PAFAH2 (human) inhibition; actives 0.99% (n = 340,000); Q99487; recombinant PAFAH2, FP-rhodamine activity probe, fluorescence polarization; inhibition, % at 3.39 µM;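 active means inhibition above the mean over all tested compounds plus 3 SD, cut at about 30% in these data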;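 further: inhibitors block probe labeling of enzyme so polarization drops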
# PAFAH1B3 FP inh: inhibitors of human PAFAH1B3. Q15102. recombinant PAFAH1B3, FP-rhodamine probe, fluorescence polarization. inhibition, % at 3.39 µM. actives 0.28% (n = 340,000). AID 492972;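 active means inhibition above the screen-wide average of all tested compounds plus 3 SD, cut at about 25% in these data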
# PME-1 primary: blocks human protein phosphatase methylesterase 1 | actives 0.53% (n = 320,000) | inhibition, % at 5.9 µM | recombinant PME-1, FP-Rh probe fluorescence polarization | Q9Y570 | AID 2130;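 active means inhibition above the campaign mean of all compounds plus 3 SD, cut at about 26% in these data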;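 further: competitive labeling of PME-1 active site by serine hydrolase directed probe; inhibitors block probe labeling so polarization falls and inhibition rises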
# Target sequence (Q9Y570 whole entry, looked up): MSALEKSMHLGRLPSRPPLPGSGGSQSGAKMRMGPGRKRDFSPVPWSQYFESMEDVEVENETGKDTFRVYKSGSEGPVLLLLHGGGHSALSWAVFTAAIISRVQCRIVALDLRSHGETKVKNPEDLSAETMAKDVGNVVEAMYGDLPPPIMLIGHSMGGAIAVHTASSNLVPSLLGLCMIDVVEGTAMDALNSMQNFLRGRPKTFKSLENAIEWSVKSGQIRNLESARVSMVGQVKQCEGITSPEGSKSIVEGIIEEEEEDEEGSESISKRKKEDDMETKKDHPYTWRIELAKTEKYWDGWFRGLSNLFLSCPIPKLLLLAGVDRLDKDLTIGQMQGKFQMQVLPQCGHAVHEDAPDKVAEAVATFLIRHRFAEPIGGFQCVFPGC
# PAFAH1B2 FP inh: inhibitors of human PAFAH1B2 | P68402 | recombinant PAFAH1B2, FP-rhodamine activity probe, fluorescence polarization | inhibition, % at 3.39 µM | actives 1.2% (n = 340,000) | AID 492953;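 active means inhibition above the mean of all tested compounds plus 3 SD, cut at about 24% in these data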
# Fam108B inh: Fam108B inhibition, counter-screen for RBBP9 inhibitors; recombinant Fam108B, FP-Rh probe fluorescence polarization; actives 0.33% (n = 300,000); inhibition, % at 9.51 µM;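 active means inhibition above the screen mean inhibition plus 3 SD, computed separately per campaign, cut at about 18% in these data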;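 further: inhibitors lower polarization as less probe binds the enzyme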
# Numbers stand for hits; i = inactive; nt = no result shown.
SMILES,pPAFAH FP inh,PAFAH2 FP inh,PAFAH1B3 FP inh,PME-1 primary,PAFAH1B2 FP inh,Fam108B inh
NC(Cc1c[nH]c2ccc(OCc3ccccc3)cc12)C(=O)O (stereo not drawn),26,i,i,i,i,i
CCN(c1ccccc1)S(=O)(=O)c1ccc(OC)c(NC(=O)CNCCc2ccccc2)c1,i,i,i,28,i,i
CC(=O)N1CCN(c2ccc(NC(=O)c3cc4ccccc4o3)cc2)CC1,26,i,i,i,i,i
COc1ccc2oc(C(=O)N(Cc3ccco3)Cc3cccs3)c(C)c2c1,i,i,i,i,i,i
CC(NS(=O)(=O)OCC(Cl)(Cl)Cl)c1ccc(C(C)(C)C)cc1 (stereo not drawn),i,i,i,i,i,i
COc1ccccc1C(=O)OCC(=O)NC(=O)NC1CCCC1,i,i,i,i,i,nt
CC1CCN(C(=S)Nc2ccc3nc4n(c(=O)c3c2)CCCCC4)CC1,i,i,i,i,24,i
C#CCOCCOCCOCCNc1nc(N2CCN(C(=O)CCCCCCCCCCNC(=O)Cn3cc(C[C@@H](C)O)nn3)CC2)nc(N2CCN(C(=O)CCCCCCCCCCNC(=O)[C@H](CCCCN)n3cc(CCCC(=O)O)nn3)CC2)n1,25,i,i,i,i,i
O=C(NC1CCCCC1)c1ccc2[nH]c(=O)c(=O)[nH]c2c1,i,i,i,i,i,i
COc1ccc(NCC(O)COc2ccc(C(C)(C)C)cc2)cc1 (stereo not drawn),i,i,i,i,27,i
Cc1snc(SCc2ccc(Cl)cc2)c1C#N,i,i,i,i,28,i
COc1ccc(NC(=O)COC(=O)c2ccc(-n3nc(C)cc3C)cc2)cc1OC,27,i,i,i,i,nt
CCOc1ccc(NC(=O)CCSc2ccc(C)cc2)cc1,i,i,i,i,25,i
CCCN(CC(=O)Nc1ccccc1OC)C(=O)CCNC(=O)c1ccccc1OC,i,i,i,i,i,i
COc1ccc(CN2CCN(C(=O)C3CCC(CNS(=O)(=O)c4ccccc4)CC3)CC2)c(OC)c1OC (stereo not drawn),i,i,i,i,i,i
C[C@H](CO)N1C[C@H](C)[C@@H](CN(C)C(=O)Nc2ccc(C(F)(F)F)cc2)Oc2c(NC(=O)NC3CCCCC3)cccc2C1=O,i,i,i,nt,i,nt
COc1cc(/C=N/NC(=O)c2ccc(COc3ccccc3Cl)o2)cc(Br)c1O,32,i,i,i,i,i
CC(=O)Nc1ccc(S(=O)(=O)c2ccc(C)cc2)cc1,i,i,i,i,25,i
C=CCN(c1ccccc1)S(=O)(=O)c1cccc(C(=O)NCc2ccco2)c1,i,i,i,nt,i,nt
CN(c1cccc(NC(=O)Nc2cccc(Cl)c2)c1)S(C)(=O)=O,i,i,i,i,i,i
COCc1ccc(-c2c(-c3ccsc3)sc3ccccc23)cc1,25,i,i,i,i,nt
O=C(CCSc1ccc(F)cc1)NNC(=O)c1ccc([N+](=O)[O-])cc1,i,i,i,i,28,nt
Cc1cc(=O)oc2c3c(cc(OCC(=O)N[C@@H](CC(C)C)C(=O)O)c12)OC(C)(C)CC3,i,i,i,i,35,i
Nc1nc(-c2ccc(Br)cc2)cs1,i,i,i,i,83,i
CN(Cc1ccccc1)C(=O)COC(=O)CN1C(=O)c2ccccc2C1=O,i,i,i,nt,i,nt
SMILES,pPAFAH FP inh,PAFAH2 FP inh,PAFAH1B3 FP inh,PME-1 primary,PAFAH1B2 FP inh,Fam108B inh
COC(=O)C1=CN(C(C)c2ccccc2)C=C(C(=O)OC)C1c1cc(OC)c(OC)c(OC)c1 (stereo not drawn),i,i,i,i,28,i
N#Cc1c(NC(=O)CSc2ncnc3sccc23)oc(-c2ccco2)c1-c1ccco1,32.7,i,i,i,i,i
O=C(Nc1nnc(S(=O)(=O)N2CCN(c3ccc(F)cc3)CC2)s1)c1ccccc1,i,i,i,i,i,i
CCc1ccccc1N1C(=O)[C@@H]2Cc3ccccc3CN2C1=O,i,i,i,i,i,i
COc1cc2c(C#N)c(N3CCCCC3)nc(N)c2c(N)n1,i,i,i,i,i,i
CCCCCn1cnnc1SCC(=O)c1c(N)n(C2CC2)c(=O)[nH]c1=O,nt,i,i,nt,i,nt
COc1ccc(Cl)cc1NC(=O)CN1CCc2ccccc2C1,i,i,i,i,i,i
